Data on 31 compounds can be found in PubChem BioAssay (Tox21).

Assay [1] is described as follows: qHTS assay to identify small molecule antagonists of the peroxisome proliferator-activated receptor delta (PPARd) signaling pathway - cell viability counter screen (AID 743213). Further: nearly all actives have a fitted effect of over 50% in size. Further: potency means the concentration at half of the fitted maximal effect. The method, boiled down:
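CellTiter-Glo was added to PPARd-bla HEK293H wells following 17 h compound treatment in the presence of 300 nM L165041. Luminescence was recorded after 30 min at room temperature.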

Assay [2] has as its target Bile acid receptor (Homo sapiens) (UniProt Q96RI1). The assay is described as follows: qHTS assay to identify small molecule antagonists of the farnesoid-X-receptor (FXR) signaling pathway (AID 743217; active means well fitted inhibition curve with a large enough effect in the signal ratio in the repeat runs, not every such curve was filed as active; the % refers to the signal ratio; further: potency means the concentration at half of the fitted maximal effect). In outline:
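FRET fluorescence after 2 h room-temperature LiveBLAzer loading gives the readout. Prior step: FXR-bla HEK 293T cells, seeded and incubated 5 h, received test compounds plus 50 uM final CDCA for 16 h at 37 °C.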
(In general: In qHTS, concentration-response curves come from the screen itself.)

The nature of assay [3]: qHTS assay to identify small molecule agonists of the farnesoid-X-receptor (FXR) signaling pathway - cell viability counter screen (AID 743218). Further: nearly all actives have a fitted effect of over 45% in size. Further: potency means the concentration at half of the fitted maximal effect. The method, boiled down:
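Readout: CellTiter-Glo luminescence, 30 min RT, multiplexed after the FXR-bla FRET reading. HEK 293T FXR-UAS-bla cells received compound 5 h post-plating and were incubated 16 h at 37 C.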

A short description of assay [4]: qHTS assay to identify small molecule antagonists of the farnesoid-X-receptor (FXR) signaling pathway - cell viability counter screen (AID 743221; active means well fitted cell-killing curve with a large enough effect in the repeat runs, not every such curve was filed as active; further: nearly all actives have a fitted effect of over 50% in size; further: potency means the concentration at half of the fitted maximal effect). In outline: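 Compound effects on cell number were measured as CellTiter-Glo luminescence in HEK 293T cells expressing FXR-UAS-bla, after 16 h at 37 C with 50 uM CDCA (final).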
For assay [5], the target named is Vitamin D3 receptor (Homo sapiens) (UniProt P11473). Put plainly: qHTS assay to identify small molecule agonists of the vitamin D receptor (VDR) signaling pathway (AID 743222; calls by dose curve). The method, boiled down:
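Following 4 h attachment at 37C, VDR-bla cells (2,000 per well) received DMSO-dissolved compounds or controls. After 16 h incubation, LiveBLAzer B/G FRET substrate was added and fluorescence read 2 h later at room temperature.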

Assay [6] deals with Peroxisome proliferator-activated receptor delta (Homo sapiens) (UniProt Q03181). The assay is described as follows: qHTS assay to identify small molecule antagonists of the peroxisome proliferator-activated receptor delta (PPARd) signaling pathway (AID 743215; active means well fitted inhibition curve with a large enough effect in the signal ratio in the repeat runs, not every such curve was filed as active; the % refers to the signal ratio;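 further: cells stimulated with agonist L165041 at 300 nM final during compound exposure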; further: potency means the concentration at half of the fitted maximal effect). In outline:
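Fluorescence from cleaved LiveBLAzer B/G FRET substrate (2 h, room temperature) reports PPARd-driven beta-lactamase in HEK293H UAS-bla cells. Cells had been treated 17 h at 37 C with compound plus 300 nM final L165041.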

Assay [7] deals with Bile acid receptor (Homo sapiens) (UniProt Q96RI1). The assay is described as follows: qHTS assay to identify small molecule agonists of the farnesoid-X-receptor (FXR) signaling pathway (AID 743220; active means well fitted activation curve with a large enough effect in the signal ratio in the repeat runs, not every such curve was filed as active; the % refers to the signal ratio). In outline: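 FXR-UAS-bla HEK 293T cells carrying a UAS-driven beta-lactamase reporter were plated for 5 h at 37C/5% CO2, then exposed to DMSO-dissolved Tox21 10K compounds for 16 h at 37C. A LiveBLAzer B/G FRET substrate was loaded for 2 h at room temperature before fluorescence reading.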
Sequence of Bile acid receptor (Homo sapiens) (Q96RI1 whole entry, looked up): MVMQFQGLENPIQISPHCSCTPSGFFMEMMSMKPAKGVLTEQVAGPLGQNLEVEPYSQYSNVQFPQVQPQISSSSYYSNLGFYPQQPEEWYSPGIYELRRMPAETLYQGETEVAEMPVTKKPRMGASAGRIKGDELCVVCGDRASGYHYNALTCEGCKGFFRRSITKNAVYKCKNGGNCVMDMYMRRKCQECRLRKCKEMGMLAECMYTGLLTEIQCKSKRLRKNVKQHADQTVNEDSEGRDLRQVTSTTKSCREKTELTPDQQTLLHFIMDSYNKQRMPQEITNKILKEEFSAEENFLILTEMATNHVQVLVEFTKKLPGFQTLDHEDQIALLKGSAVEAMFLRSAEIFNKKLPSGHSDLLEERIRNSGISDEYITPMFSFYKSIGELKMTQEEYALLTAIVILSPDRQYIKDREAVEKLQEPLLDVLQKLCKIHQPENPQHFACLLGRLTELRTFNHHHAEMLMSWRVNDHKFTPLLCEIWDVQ

The nature of assay [8]: qHTS assay to identify small molecule agonists of the vitamin D receptor (VDR) signaling pathway - cell viability counter screen (AID 743224). Further: nearly all actives have a fitted effect of over 50% in size. Further: potency means the concentration at half of the fitted maximal effect. The method, boiled down: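 In parallel with the bla FRET readout, cytotoxicity toward VDR-bla cells after 16 h compound exposure was assessed by CellTiter-Glo, with luminescence recorded after a 30 min room-temperature incubation.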

The target in assay [9] is Vitamin D3 receptor (Homo sapiens) (UniProt P11473). The assay is described as follows: qHTS assay to identify small molecule antagonists of the vitamin D receptor (VDR) signaling pathway (AID 743223; active means well fitted inhibition curve with a large enough effect in the signal ratio in the repeat runs, not every such curve was filed as active; the % refers to the signal ratio; further: potency means the concentration at half of the fitted maximal effect). The method, boiled down:
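Beta-lactamase activity in VDR-bla cells is measured by FRET substrate fluorescence (2 h, room temperature) after cells spend 16 h at 37C with test compound and 3 nM final 1alpha,25-dihydroxyvitamin D3.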

Values joined by “and” are separate entries in the source; they are usually repeats but may differ in a detail not shown here. Identical values can stand only once. Records with an inconclusive call do not appear. Some structures have more than one record in an assay (separate samples or runs), and their calls can disagree. Active and inactive are the calls of the source. Unless noted, the call rests on the fitted dose curve; in most records, active means well fitted curve in the direction sought with a large enough effect in the repeat runs; inconclusive means weak or mixed curves; inactive means no such curve, though single readings can be large; an effect the other way counts as inactive or inconclusive.

Sequence of Peroxisome proliferator-activated receptor delta (Homo sapiens) (Q03181 whole entry, looked up): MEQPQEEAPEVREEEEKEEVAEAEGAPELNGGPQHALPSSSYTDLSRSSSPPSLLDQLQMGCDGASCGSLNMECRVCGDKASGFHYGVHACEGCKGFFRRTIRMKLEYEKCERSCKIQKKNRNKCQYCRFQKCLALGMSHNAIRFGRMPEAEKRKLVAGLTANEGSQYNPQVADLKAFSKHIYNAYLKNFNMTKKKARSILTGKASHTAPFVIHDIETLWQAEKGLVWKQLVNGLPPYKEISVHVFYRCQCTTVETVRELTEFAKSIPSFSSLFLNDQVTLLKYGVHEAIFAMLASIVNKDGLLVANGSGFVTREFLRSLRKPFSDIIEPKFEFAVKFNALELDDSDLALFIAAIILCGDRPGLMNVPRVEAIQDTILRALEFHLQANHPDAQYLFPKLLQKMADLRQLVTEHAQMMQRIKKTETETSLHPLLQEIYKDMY
Sequence of Vitamin D3 receptor (Homo sapiens) (P11473 whole entry, looked up): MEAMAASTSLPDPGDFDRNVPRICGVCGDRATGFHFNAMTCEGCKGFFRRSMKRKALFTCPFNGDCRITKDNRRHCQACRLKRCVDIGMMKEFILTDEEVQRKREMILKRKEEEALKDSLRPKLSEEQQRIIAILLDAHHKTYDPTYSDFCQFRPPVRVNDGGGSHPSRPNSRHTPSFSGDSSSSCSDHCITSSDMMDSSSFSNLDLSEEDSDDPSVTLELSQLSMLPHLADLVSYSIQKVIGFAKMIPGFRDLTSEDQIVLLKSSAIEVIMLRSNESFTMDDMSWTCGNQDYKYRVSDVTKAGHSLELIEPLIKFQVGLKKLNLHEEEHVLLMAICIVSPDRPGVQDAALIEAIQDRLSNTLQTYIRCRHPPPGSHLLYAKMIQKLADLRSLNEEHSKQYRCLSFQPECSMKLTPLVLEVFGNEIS

`O=C(CBr)c1ccc(O)cc1`: the Potency result in assay [1], in [2], in assay [3], in [4] and in [5] was “inactive” each time.

With `Cc1cc(N=Nc2ccccc2C)ccc1N`, the Potency result in [1], in assay [6], in assay [3] and in [4] was “inactive” in each case. The compound was classed as inactive in assay [7].

With `CC1(c2ccc(Oc3ccccc3)cc2)OC(=O)N(Nc2ccccc2)C1=O` (stereo unspecified), the Potency in [1] is 43.9 µM (active); in assay [6], 24.7 µM (active); in assay [3], 39.1 µM (active); in assay [8], 17.5 µM (active). Further, the outcome in assay [7] was inactive.

As to `CC(C)OC(=S)S`, the Potency result in [1], in [2], in assay [3] and in assay [4] was “inactive” throughout.

For `ClC(Cl)=C(c1ccc(Cl)cc1)c1ccc(Cl)cc1`, the Potency entry in [1], in assay [6], in assay [4], in assay [5] and in [9] was “inactive” each time. Also, the Potency in assay [3] was 38.9 µM (active); in [8], “inactive and 38.9 µM (active)”. Also, the outcome in assay [7] was inactive.

In the case of `CCN(CC)c1c([N+](=O)[O-])cc(C(F)(F)F)c(N)c1[N+](=O)[O-]`, the Potency entry in assay [1], in [6], in assay [4], in [5], in [9] and in assay [8] was “inactive” in each case.

For the compound `CC(Cc1ccc(C(C)(C)C)cc1)CN1C[C@@H](C)O[C@@H](C)C1` (stereo partly specified), the Potency entry in [1], in assay [6] and in [2] was “inactive” throughout. In assay [7], the call was inactive.

With `C[C@]12Cc3nonc3C[C@@H]1CC[C@@H]1[C@@H]2CC[C@@]2(C)[C@H]1CC[C@]2(C)O`, the Potency entry in assay [1], in assay [6], in assay [2], in assay [4], in assay [5] and in assay [9] was “inactive” in each case. Also, the Potency result in assay [8] is “inactive”. Besides, the compound was classed as inactive in assay [7].

With `CCCCCCCCCCCCCCCCCCn1cc[n+](C)c1`, the Potency in assay [1] is 7.72 µM (active); in assay [6], 19.4 µM (active); in assay [3], 48.7 µM (active); in [4], 34.5 µM (active); in assay [8], 9.72 µM (active).

As to `O=C(CCl)Nc1ccccc1`, the Potency result in assay [1] and in [3] was “inactive” each time. The Potency in assay [6] is 17.4 µM (active); in [8] it was 24.5 µM (active). Moreover, the result in assay [7] was inactive.

For the compound `CCOc1cc(C(C)(C)C)ccc1C1COC(c2c(F)cccc2F)=N1` (stereo unspecified), the Potency was 33.4 µM (active) in [1]; 29.7 µM (active) in assay [6]; 33.4 µM (active) in [3]; 29.7 µM (active) in assay [4]; 23.6 µM (active) in [8].

With `O=[N+]([O-])c1ccc2ccc3cccc4ccc1c2c34`, the Potency entry in assay [1], in assay [6], in [2], in assay [4], in [5] and in assay [9] was “inactive” throughout. Further, the Potency entry in assay [8] is “inactive”. In addition, the result in assay [7] was inactive.

For the compound `CC(=O)c1cc(C(C)(C)C)cc2c1CCC2(C)C`, the Potency entry in assay [1], in assay [6], in assay [5] and in assay [9] was “inactive” each time. Moreover, in [8], the Potency was 49 µM (active).

Turning to `Cc1ccc(OP(=O)(Oc2ccccc2)Oc2ccccc2)cc1`, the Potency result in assay [1], in assay [6], in assay [3], in assay [5], in [9] and in assay [8] was “inactive” each time. Also, the compound was classed as inactive in assay [7].

Take `CC1(C)CN=C(NN=C(/C=C/c2ccc(C(F)(F)F)cc2)/C=C/c2ccc(C(F)(F)F)cc2)NC1`: the Potency in [1] was 6.92 µM (active); in assay [2], 19.5 µM (active); in [3], 11 µM (active); in assay [4], 15.5 µM (active); in assay [9], 13.8 µM (active); in [8] it was 6.92 µM (active).

As to `O=C(O)C1C2CCC(O2)C1C(=O)O` (stereo unspecified), the Potency result in [1], in [6], in assay [4], in assay [5], in assay [9] and in assay [8] was “inactive” each time.

Turning to `O=C(Nc1ccc2[nH]ccc2c1)c1cc2cc(F)ccc2n1Cc1cccc(F)c1`, the Potency is 43.6 µM (active) in assay [1]; 54.9 µM (active) in assay [2]; 49 µM (active) in assay [3]; 43.6 µM (active) in assay [9]; 43.6 µM (active) in assay [8]. The compound was classed as inactive in assay [7]. In [5], the Potency entry was “inactive”.

As for `CC(=O)/C=C/c1ccc2c(c1)OCO2`, the Potency result in assay [1] and in assay [8] was “inactive” each time. Also, in [6], the Potency was 43.9 µM (active). For the same compound, in assay [7], the compound was called inactive.

Consider `Oc1ccc(C(c2ccc(O)cc2)(C(F)(F)F)C(F)(F)F)cc1`, for which the Potency entry in [1], in assay [6], in [3], in assay [4], in assay [5] and in [9] was “inactive” each time. Further, the Potency result in assay [8] was “inactive and 54.9 µM (active)”.

Take `Oc1ccc(C2(c3ccc(O)cc3)CCCCC2)cc1`: the Potency in [1] is 46.4 µM (active); in [6], 46.4 µM (active); in [3] it was 23.2 µM (active); in [8], 46.4 µM (active). Moreover, the compound was classed as inactive in assay [7].

Turning to `[Hg+2].[I-].[I-]`, the Potency in [1] was 3.47 µM (active); in [3], 3.09 µM (active); in [4], 3.89 µM (active); in assay [8], 1.55 µM (active).

Take `CN(C)C(=S)[S-].CN(C)C(=S)[S-].[Cu+2]`: the Potency in [1] is 3.36 µM (active); in [3], 0.946 µM (active); in [4] it was 2.38 µM (active); in [8], 1.5 µM (active).

Take `Fc1ccc(Oc2ccnc3cc(Cl)cc(Cl)c23)cc1`: the Potency entry in [1] and in assay [4] was “inactive” each time. The result in [7] was inactive. Moreover, in assay [8], the Potency is 49 µM (active).

On to `CCCCCCCCCCCCCCCC[N+](C)(C)C`, for which the Potency in assay [1] is 21.1 µM (active) and 3.89 µM (active); in assay [3] it was 14.9 µM (active) and 43.6 µM (active); in [8], 21.1 µM (active) and 24.5 µM (active).

`CCOC(=O)CC(=O)CCl`: the Potency result in assay [1], in assay [3], in assay [5] and in assay [8] was “inactive” throughout.

Consider `CCc1nn(C)c(C(=O)NCc2ccc(C(C)(C)C)cc2)c1Cl`, for which the Potency in assay [1] is 43.6 µM (active); in assay [3] it was 49 µM (active); in assay [8], 27.5 µM (active). Also, the compound was classed as inactive in [7]. Also, the Potency result in [5] was “inactive”.

Turning to `ClC(Cl)=C(Cl)Cl`, the Potency result in [1], in [2], in [4], in assay [5], in assay [9] and in [8] was “inactive” each time. Moreover, in [7], the call was inactive.

Turning to `CN(C)[C@@H]1C(=O)C(C(N)=O)=C(O)[C@@]2(O)C(=O)C3=C(O)c4c(O)ccc(Cl)c4[C@@](C)(O)[C@H]3C[C@@H]12`, the Potency result in assay [1], in [3] and in assay [8] was “inactive” throughout. Also, in assay [7], the result was inactive.

On to `O=[N+]([O-])c1cc(C(F)(F)F)c(Cl)c([N+](=O)[O-])c1Cl`, for which the Potency in assay [1] was 7.76 µM (active); in assay [3] it was 7.76 µM (active); in [4], 38.9 µM (active); in assay [8], 12.3 µM (active).

Take `ClC1=C(Cl)C2(Cl)C3C(Cl)C(Cl)CC3C1(Cl)C2(Cl)Cl` (stereo unspecified): the Potency in assay [1] was 49 µM (active); in assay [3], 48.8 µM (active) and 54.9 µM (active); in [4], 61.6 µM (active); in assay [8], 24.5 µM (active) and 17.4 µM (active). Further, the Potency result in assay [5] was “inactive”.

With `C=CC(=O)OCCCCOC(=O)C=C`, the Potency in assay [1] was 43.6 µM (active); in [3], 54.9 µM (active).
